Laboratory results from PubChem BioAssay (NCATS).
Records with an inconclusive call do not appear. Calls of active or inactive are those of the source. Unless noted, the call rests on the fitted dose curve; in most records, active means well fitted curve in either direction with a large enough effect (not every such curve was filed as active); inconclusive means small, poorly fitted or top-dose-only effect, or another doubt; inactive means flat fitted curve, though single readings scatter.

Legend:
[1] = target: Lysosomal acid glucosylceramidase (Homo sapiens) (UniProt P04062); assay: Glucocerebrosidase-p2 (AID 348; in the data active means potency below about 10 µM; further: potency means the concentration at half of the fitted maximal effect); conditions: purified GBA, blue fluorogenic substrate, 40 min
Outline: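 Compounds titrated from 0.6 nM upwards against 0.2 nM enzyme in pH 5.9 citric acid/KH2PO4, taurocholate, tween-20; blue fluorogenic substrate 80 uM, 40 min room temperature, stopped and read Ex 365/Em 440 for AC50.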

[2] = AP1 Signaling Pathway (AID 357); conditions: ME-180 AP-1-bla reporter, EGF-induced, beta-lactamase ratio, 5 h; at 7.69 µM (top of the series) unless noted;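 further: ME-180 reporter cells stimulated with EGF at its EC50 level; on the % scale 0 is the no-effect control and ±100 the full control effect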
Outline: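 Read-out was the 460nm/530nm emission ratio (excitation 405nm) after CCF4 loading for 2.5 hours at room temperature. Cells carried an AP-1-driven beta-lactamase reporter, were stimulated with EC50 EGF plus compound for 5 hours, and AC50 values came from titrations.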

[3] = NFAT Signaling Pathway (AID 444); conditions: Jurkat NFAT-bla M1, carbachol, beta-lactamase ratio, 5 h; at 7.69 µM (top of the series) unless noted;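 further: carbachol stimulus at about its EC50 of 1 µM final; on the % scale 0 is the no-effect control and ±100 the full control effect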
Outline: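 Read-out: CCF4 FRET ratio (460 nm/530 nm) after 1 h RT dye loading, used for %activity and AC50 from titration series. Cells: Jurkat NFAT-β-lactamase/M1 line, treated with compound plus 1 uM carbachol for 5 h, 37 °C.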

[4] = Stat Signaling Pathway (AID 446); conditions: ME-180 SIE beta-lactamase reporter, IL-6 stimulated, 5 h; at 7.69 µM (top of the series) unless noted;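 further: ME-180 cervical cancer cells given 40 pM IL-6 alongside compound; SIE-controlled beta-lactamase reporter measured as 460/530 nm FRET emission ratio; on the % scale 0 is the no-effect control and ±100 the full control effect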
Outline: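 IL-6/STAT signaling read in ME-180 cells via an SIE beta-lactamase reporter. Stimulus was 40 pM IL-6 (its AC50) for 5 hrs, so both activation and inhibition register.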

[5] = target: Glucocorticoid receptor (Homo sapiens) (UniProt P04150); assay: GR-EFC Redistribution (AID 451; calls by dose curve; further: potency means the concentration at half of the fitted maximal effect); conditions: CHO-K1 GR-EFC translocation, beta-gal luminescence, 2 h
Outline: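 Translocation of GR-ED fusion to nuclear EA restores b-gal, read by luminescence after 1 h room-temperature detection. Engineered CHO-K1 biosensor cells, 1,000/well, exposed 2 h at 37 C to titrations up to 46 uM final.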

[6] = target: Mitogen-activated protein kinase 10 (Mus musculus) (UniProt Q61831); assay: JNK3 AlphaScreen Assay (AID 530); conditions: JNK3 lysate, c-Jun phosphorylation; series mostly up to 57.1 µM;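 further: kinase came from lysate of stimulated human HepG2 cells; signal reports phosphorylation of biotinylated GST-cJun 1-79 at Ser73 with 10 µM ATP; on the % scale 0 is the no-effect control and ±100 the full control effect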
Outline: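 Compound titrations were preincubated 15 minutes at room temperature with substrate, antibody and pre-activated JNK3-containing HepG2 lysate. Reactions were started with 10 uM ATP and stopped with EDTA-containing bead buffer for AlphaScreen detection.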

[7] = target: 3',5'-cyclic-AMP phosphodiesterase 4B (Homo sapiens) (UniProt Q07343); assay: qHTS Assay for Inhibitors of PDE-IV (AID 607; active means well fitted activation curve with a large enough effect in the main read-out, with a control signal flat, not every such curve was filed as active; further: % of control where 0% means no effect); conditions: HEK293 ACTOne CNG channel cells, membrane potential fluorescence; series mostly up to 22.9 µM
Outline: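 Live HEK293 cells with a modified cyclic nucleotide-gated (CNG) channel report intracellular cAMP via membrane-potential dye fluorescence (ex 535/em 590 nm). Endogenous PDE-IV was targeted. Compounds were tested at up to 22.9 uM final; RO 20-1724 100 uM served as control.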

[8] = target: Cytochrome P450 3A4 (Homo sapiens) (UniProt P08684); assay: qHTS Assay for Inhibitors and Substrates of Cytochrome P450 3A4 (AID 884; active means well fitted curve in the direction sought with a large enough effect; an effect the other way counts as inactive or inconclusive; further: nearly all actives have a fitted effect of over 50% in size; further: potency means the concentration at half of the fitted maximal effect); conditions: recombinant CYP3A4, Luciferin-PPXE luminescence; series mostly up to 57.1 µM
Outline: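 20 nM human CYP3A4 with 25 uM Luciferin-PPXE (at KM) in 200 mM KPO4, preincubated 10 min with compound; NADPH regeneration started a 60 min RT reaction. Luciferin detected by luminescence, normalized to 57 uM ketoconazole as full inhibition.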

[9] = target: Cytochrome P450 3A4 (Homo sapiens) (UniProt P08684); assay: qHTS Assay for Activators of Cytochrome P450 3A4 (AID 885; active means well fitted curve in the direction sought with a large enough effect; an effect the other way counts as inactive or inconclusive; further: nearly all actives have a fitted effect of over 65% in size; further: potency means the concentration at half of the fitted maximal effect); conditions: recombinant CYP3A4, Luciferin-PPXE luminescence, 60 min; series mostly up to 57.1 µM
Outline: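 Quantitative HTS format: compounds preincubated with 20nM human CYP3A4 and Luciferin-PPXE substrate at KM, reaction started by NADPH regeneration, stopped after 60 min, luciferase luminescence read 20 min later.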

[10] = qHTS Assay for Lipid Storage Modulators (AID 1519; calls by dose curve); conditions: Drosophila S3 cells, BODIPY lipid droplet/cell ratio, laser cytometry, cells loaded with oleic acid; for activity change, negative = inhibition: at 57.5 µM (top of the series)
Outline: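 Cells seeded at 5,000 per well were treated with compounds over a concentration series and loaded with oleic acid (400 uM, as added). Lipid droplet fluorescence (488 nm excitation, 500-530 nm channel) was read by laser-scanning cytometry and normalized to 20 uM Triacsin C.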

[11] = Primary qHTS for small molecule stabilizers of the endoplasmic reticulum resident proteome: Secreted ER Calcium Modulated Protein (SERCaMP) assay (AID 1508630; active means well fitted curve in the direction sought with a large enough effect; an effect the other way counts as inactive or inconclusive; further: on the % scale 0 is the no-effect control and ±100 the full control effect); conditions: SH-SY5Y GLuc-SERCaMP (Gaussia luciferase released on ER calcium loss) secretion, thapsigargin, luminescence; series mostly up to 38.4 µM
Outline: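 GLuc-SERCaMP-expressing SH-SY5Y cells, pretreated 16 h with compound, are challenged with thapsigargin to empty ER calcium stores; after 4 h, coelenterazine is added directly to the medium and luminescence is imaged.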

[12] = qHTS Assay for Identification of Small Molecule Agonists for Hypoxia Response Element Signaling Pathway (AID 914; active means well fitted activation curve with a large enough effect in the signal ratio, with a control signal flat, not every such curve was filed as active; the % refers to the signal ratio; further: % of control where 0% means no effect); conditions: ME-180 (cervical carcinoma) HRE-bla reporter, beta-lactamase ratio, CoCl2, 17 h; activation: stronger effect = higher value
Outline: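 AC50 values come from titration-series %Activity, taken as the 460/530nm ratio of CCF4 fluorescence (excitation 405nm). CellSensor HRE-bla ME-180 cells were treated 17 hours at 37 C with compound plus an EC50 level of CoCl2.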

[13] = measured here: cell count channel max response
[14] = measured here: lipid channel max response

3',5'-cyclic-AMP phosphodiesterase 4B (Homo sapiens), sequence (Q07343 whole entry, looked up): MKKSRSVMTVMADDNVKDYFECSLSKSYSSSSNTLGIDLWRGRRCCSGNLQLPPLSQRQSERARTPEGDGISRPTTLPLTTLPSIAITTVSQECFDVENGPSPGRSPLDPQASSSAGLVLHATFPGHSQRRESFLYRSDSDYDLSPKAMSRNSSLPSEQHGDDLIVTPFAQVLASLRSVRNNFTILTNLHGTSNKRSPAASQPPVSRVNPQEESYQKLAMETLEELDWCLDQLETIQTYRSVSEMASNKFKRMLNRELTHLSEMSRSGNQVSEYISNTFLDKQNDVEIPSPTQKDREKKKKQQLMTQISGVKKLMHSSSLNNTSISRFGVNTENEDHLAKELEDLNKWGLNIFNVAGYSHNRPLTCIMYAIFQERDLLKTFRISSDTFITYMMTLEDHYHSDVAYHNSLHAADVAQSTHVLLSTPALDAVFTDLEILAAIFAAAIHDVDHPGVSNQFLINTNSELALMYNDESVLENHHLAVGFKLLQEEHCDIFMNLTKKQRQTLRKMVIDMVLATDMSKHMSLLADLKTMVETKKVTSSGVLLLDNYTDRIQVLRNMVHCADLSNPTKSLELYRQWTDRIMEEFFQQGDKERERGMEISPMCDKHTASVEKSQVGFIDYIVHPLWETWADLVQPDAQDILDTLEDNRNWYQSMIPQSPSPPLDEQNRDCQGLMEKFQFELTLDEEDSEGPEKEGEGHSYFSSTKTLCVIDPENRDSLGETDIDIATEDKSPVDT
Cytochrome P450 3A4 (Homo sapiens), sequence (P08684 whole entry, looked up): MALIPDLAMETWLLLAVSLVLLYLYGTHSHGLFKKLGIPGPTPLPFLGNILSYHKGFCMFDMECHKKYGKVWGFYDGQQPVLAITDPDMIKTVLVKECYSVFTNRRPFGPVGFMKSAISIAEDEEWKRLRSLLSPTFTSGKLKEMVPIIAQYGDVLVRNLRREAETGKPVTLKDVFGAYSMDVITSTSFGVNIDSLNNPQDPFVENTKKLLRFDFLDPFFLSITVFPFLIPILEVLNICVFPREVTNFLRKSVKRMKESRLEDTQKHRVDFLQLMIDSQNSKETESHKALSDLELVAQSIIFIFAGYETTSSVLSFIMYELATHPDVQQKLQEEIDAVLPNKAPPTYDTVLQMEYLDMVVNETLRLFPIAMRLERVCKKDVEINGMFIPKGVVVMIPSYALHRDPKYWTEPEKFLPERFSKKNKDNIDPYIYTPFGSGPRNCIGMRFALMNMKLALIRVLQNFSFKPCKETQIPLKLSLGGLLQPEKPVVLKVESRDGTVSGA
Glucocorticoid receptor (Homo sapiens), sequence (P04150 whole entry, looked up, the tested form may be a part): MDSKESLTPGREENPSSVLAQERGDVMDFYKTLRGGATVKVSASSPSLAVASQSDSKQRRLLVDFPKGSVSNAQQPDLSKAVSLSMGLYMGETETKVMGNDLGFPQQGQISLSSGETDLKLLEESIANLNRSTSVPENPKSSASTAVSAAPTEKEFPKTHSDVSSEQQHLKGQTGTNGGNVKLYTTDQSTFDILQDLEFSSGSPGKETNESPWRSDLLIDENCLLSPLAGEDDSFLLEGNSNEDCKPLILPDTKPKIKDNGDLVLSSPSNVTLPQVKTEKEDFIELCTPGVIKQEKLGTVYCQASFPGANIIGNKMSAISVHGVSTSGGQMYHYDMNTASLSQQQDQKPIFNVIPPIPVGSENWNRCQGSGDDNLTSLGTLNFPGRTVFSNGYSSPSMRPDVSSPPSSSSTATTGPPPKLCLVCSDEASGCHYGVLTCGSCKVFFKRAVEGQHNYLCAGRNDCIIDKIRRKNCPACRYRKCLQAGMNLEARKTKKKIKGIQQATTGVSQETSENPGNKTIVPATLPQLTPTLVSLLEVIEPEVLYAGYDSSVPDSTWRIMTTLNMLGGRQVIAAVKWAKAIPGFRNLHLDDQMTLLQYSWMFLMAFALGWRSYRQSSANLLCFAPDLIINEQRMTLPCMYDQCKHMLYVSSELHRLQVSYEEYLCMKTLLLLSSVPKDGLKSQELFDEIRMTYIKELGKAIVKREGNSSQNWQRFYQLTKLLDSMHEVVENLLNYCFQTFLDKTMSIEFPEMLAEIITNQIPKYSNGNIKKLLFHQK
Lysosomal acid glucosylceramidase (Homo sapiens), sequence (P04062 whole entry, looked up): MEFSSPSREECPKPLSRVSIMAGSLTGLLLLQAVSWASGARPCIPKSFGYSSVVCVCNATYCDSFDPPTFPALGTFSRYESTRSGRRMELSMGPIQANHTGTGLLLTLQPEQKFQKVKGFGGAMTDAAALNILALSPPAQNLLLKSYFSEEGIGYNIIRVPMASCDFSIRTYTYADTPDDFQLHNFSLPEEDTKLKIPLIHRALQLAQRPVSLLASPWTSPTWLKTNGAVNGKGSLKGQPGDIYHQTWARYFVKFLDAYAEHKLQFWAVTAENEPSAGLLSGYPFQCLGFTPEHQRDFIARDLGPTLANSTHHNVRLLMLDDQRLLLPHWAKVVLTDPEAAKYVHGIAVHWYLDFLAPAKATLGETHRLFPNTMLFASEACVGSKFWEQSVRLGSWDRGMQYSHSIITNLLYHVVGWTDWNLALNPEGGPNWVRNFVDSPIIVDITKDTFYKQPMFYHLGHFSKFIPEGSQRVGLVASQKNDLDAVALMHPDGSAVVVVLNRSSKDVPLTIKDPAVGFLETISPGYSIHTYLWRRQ

Row | SMILES | Potency [1] | activity change, negative = inhibition [2] | activity change, negative = inhibition [3] | activity, negative = inhibition [4] | Potency [5] | Potency [6] | Potency [7] | Potency [8] | Potency [9] | activity change, negative = inhibition [10] | max response [10, 13] | max response [10, 14] | outcome [11] | activation [12]
1 | COc1ccc(C(=O)N2CCC[C@@]3(CCN(CC(C)C)C3)C2)cc1 | > 11.4 µM (inactive) | -12.8% (inactive) | -2.79% (inactive) | -10.6% (inactive) | > 46 µM (inactive) | inactive | inactive | 7.94 µM (active) | inactive | 2.82% (inactive) | 8.22% | 13.2% | inactive | 
2 | Cc1noc(C)c1C(=O)N1CCC2(CC1)CN(Cc1cc(C(F)(F)F)cc(C(F)(F)F)c1)C2 | > 11.4 µM (inactive) | -7.95% (inactive) | -16.8% (inactive) | -3.94% (inactive) | > 46 µM (inactive) | inactive | inactive |  |  | -4.32% (inactive) | -1.83% | -4.57% | inactive | 
3 | O=C(Nc1ccccc1)N1CC2(CCN(S(=O)(=O)c3ccccc3)CC2)C1 | > 11.4 µM (inactive) | -1.41% (inactive) | 16.1% (inactive) | -2.14% (inactive) | > 46 µM (inactive) | inactive | inactive |  |  | -5.83% (inactive) | 0.332% | -5.36% | inactive | -12.4% (inactive)
4 | O=C(c1cnccn1)N1CCC[C@@]2(CCN(c3ccccn3)C2)C1 | > 11.4 µM (inactive) | 7.84% (inactive) | 0.825% (inactive) | 0.945% (inactive) | > 46 µM (inactive) | inactive | inactive |  | inactive | 3.99% (inactive) | 24.1% | 26.9% | inactive | 
5 | COCC(=O)N1CCC2(CCCN(c3ccccc3)C2)CC1 | > 11.4 µM (inactive) | 4.54% (inactive) | -7.94% (inactive) | -0.962% (inactive) | > 46 µM (inactive) | inactive |  |  | inactive | 0.354% (inactive) | 4.96% | 6.05% | inactive | 
6 | CC(=O)N1CCC[C@@]2(CCN(C(=O)Nc3ccccc3)C2)C1 | > 11.4 µM (inactive) | 10.4% (inactive) | 22.8% (inactive) | -3.7% (inactive) | > 46 µM (inactive) | inactive | inactive |  |  | 3.44% (inactive) | -12.3% | -5.99% | inactive | 
7 | O=C(c1cccc(F)c1)N1CCC2(CC1)CN(c1ncccn1)C2 | > 11.4 µM (inactive) | 1.82% (inactive) | -6.5% (inactive) | -6.7% (inactive) | > 46 µM (inactive) | inactive | inactive | inactive | 25.1 µM (active) | 1.3% (inactive) | 1.53% | 3.53% | inactive | 
